Source: PubChem BioAssay (NCI)
Several values for one entry are separate records, joined by “and”; a condition that tells them apart may be missing. Identical values can stand only once. This is part of a sample that, as a whole, favours compounds with a hit. Of some 83,000 tested, about 20% had one in any assay.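 Assay: single dose, 48 h. Readout: percent growth (0 = no net growth; negative = cell death). Active: <10.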 Activity calls are given as the source filed them.

Each compound was assayed on HL-60(TB) leukemia (assay: NCI-60 one-dose screen, 48 h (100 = growth as untreated, 0 = no growth, -100 = all killed)). Settings: 10 µM unless noted.
Procedure: Growth inhibition of the HL-60(TB) human tumor cell line is measured as a screen for anti-cancer activity. Cells are grown in 96 well plates and exposed to the test compound for 48 hours. Compounds are tested at a single concentration, which is 10^-5 M for most compounds. The reported endpoint is percent growth (GI% or GIPRCNT), where numbers from 0 - 100% represent growth inhibition, and numbers from -100% - 0 represent cell death. For example, a value of 40 represents 60% growth inhibition. A value of 0 means no net growth occurred over the course of the experiment. A value of -40 indicates 40% of cells at the beginning of the experiment died by the end of the experiment. A value of -100 means all cells are dead at the end of the experiment.
NCI-60 Human Tumor Cell Lines Screen was performed using the standard one-dose NCI protocol, which is described in more detail at https://dtp.cancer.gov/discovery_development/nci-60/default.htm.
Compounds with GIPRCNT values below 10 were considered active. Activity score was based on GIPRCNT using the following formula: […]
Score is 0 for GIPRCNT values of 100 or above, 50 for GIPRCNT values of 0, and 100 for GIPRCNT values of -100.

| SMILES | growth |
| --- | --- |
| CC[C@H](C)[C@H](NC(=O)[C@H]1CCCCN1C)C(=O)N(C)[C@H](CCc1nc(C(=O)N[C@@H](Cc2ccccc2)C[C@H](C)C(=O)O)cs1)C(C)C | -34.5% (active) |
| CC[CH2][Sn]([Cl])([Cl])[CH2]CC.Oc1ccccc1C=NCCN=Cc1ccccc1O | 7.92% (active) and 64.9% (inactive) |
| COc1ccc2c(c1)c(-c1nc(-c3c[nH]c4ncccc34)cs1)cn2CCCCN1CCOCC1 | 7.66% (active) |
| CC1=CC(=O)CCC12CCOC2=O (stereo not given) | 86.5% (inactive) |
| O=C/C=C/c1ccco1 | 88.2% (inactive) |
| CC1(C)N(Nc2ccccc2)C(=O)C2CCCN21 (stereo not given) | -31.4% (active) |
| CN1[C@@H](CC(=O)c2ccccc2)CCC[C@H]1CC(=O)c1ccccc1 | 116% (inactive) |
| CC1OC(=O)C(C(C)C)NC(=O)C(C(C)C)OC(=O)C(C(C)C)NC(=O)C(C)OC(=O)C(C(C)C)NC(=O)C(C(C)C)OC(=O)C(C(C)C)NC(=O)C(C)OC(=O)C(C(C)C)NC(=O)C(C(C)C)OC(=O)C(C(C)C)NC1=O (stereo not given) | -44.6% (active) |
| COC(=O)[C@@H](C)C[C@H](Cc1ccccc1)NC(=O)c1cccc([C@@H](C[C@H](C(C)C)N(C)C(=O)[C@@H](NC(=O)[C@H]2CCCCN2C)C2CC2)OC(C)=O)n1 | -38.2% (active) |
| CCOC(=O)C1C(C=C(C)C)C1(C)C (stereo not given) | 117% (inactive) |
| C[N+]1(C)CCCC1c1cccnc1 (stereo not given) | 117% (inactive) |
| C[N+]12CCC34C5=CC(=O)C(=O)C=C5[N+]5(C)C(=O)CC6OCC=C(C1)C(CC32)C6C45 (stereo not given) | 84.2% (inactive) |
| O=C(NCCCN1CC1)Nc1cccc2ccccc12 | 107% (inactive) |
| Cc1cc[c-]cc1.Fc1c[c-]c(-c2ccccn2)c(F)c1.N#CCC[PH+](CCC#N)c1ccccc1.[Pt+2] | 2.54% (active) |
| CCOC(=O)C1=C(C)/C(=C\c2[nH]c(C)c(C(=O)OCC)c2C)N=C1C | 41.6% (inactive) |
| CC[C@H](C)[C@H](NC(=O)c1cnccn1)C(=O)N(C)[C@H](C[C@@H](OC(C)=O)c1nc(C(=O)N[C@@H](Cc2ccccc2)C[C@H](C)C(=O)OC)cs1)C(C)C | -43.7% (active) |
| [N-]=[N+]=CC(=O)CCC(=O)C=[N+]=[N-] | 76.4% (inactive) |
| O=[N+]([O-])c1ccc(OCc2ccc(S(=O)(=O)F)c(Cl)c2)c(Cl)c1 | 88.9% (inactive) |
| CCOC(=O)c1cncn1C(C)c1ccccc1 (stereo not given) | 104% (inactive) |
| C[C@]12CCc3nc(-c4ccc(O)c(O)c4)sc3C1=CC[C@@H]1[C@@H]2CC[C@]2(C)C(=O)CC[C@@H]12 | 51.4% (inactive) |

| SMILES | growth |
| --- | --- |
| CN1CCC2(CC1)C(C#N)C(=O)NC(=O)C2C#N (stereo not given) | 107% (inactive) |
| CO[C@@H]([CH2][Hg][O]C(=O)c1ccccc1)[C@@H]([CH2][Hg][O]C(=O)c1ccccc1)OC | 64.9% (inactive) |
| C[C@]12CCc3sc(Nc4ccc(O)cc4)nc3C1=CC[C@@H]1[C@@H]2CC[C@]2(C)C(=O)CC[C@@H]12 | 8.98% (active) |
| CCC(Br)(CC)C(=O)NC(N)=O | 99.6% (inactive) |
| Cn1cc(-c2csc(-c3cn(CCCCN4CCOCC4)c4ccc(F)cc34)n2)c2cccnc21 | 76.2% (inactive) |
| COc1cc(-c2ccc(N)c(OC)c2)ccc1N | 118% (inactive) |
| O=[N+]([O-])c1ccc(P(=O)(O)O)cc1 | 105% (inactive) |
| Cc1cc(N(CCCl)CCCl)ccc1C=Nc1ccc(-c2csc(-c3ccccc3)n2)cc1 | 49.1% (inactive) |
| CSc1cc(/C=C(\C)[C@@H]2C[C@@H]3O[C@]3(C)CCC[C@H](C)[C@H](O)[C@@H](C)C(=O)C(C)(C)[C@@H](O)CC(=O)O2)n(CCNC(=O)OC(C)(C)C)n1 | 8.76% (active) |
| CC1(C)CN=C(NN=C(/C=C/c2ccc(C(F)(F)F)cc2)/C=C/c2ccc(C(F)(F)F)cc2)NC1 | -59.7% (active) |
| CC[C@@H](C)C(=O)O[C@H]1[C@H](O)[C@H]2[C@@H](CN3C[C@@H](C)CC[C@H]3[C@@]2(C)O)[C@@H]2C[C@]34O[C@]5(O)[C@@H](OC(=O)[C@@](C)(O)CC)CC[C@@]3(C)[C@@H]5[C@@H](OC(C)=O)[C@@H](OC(C)=O)[C@H]4[C@@]21O | 92.4% (inactive) |
| O=[N+]([O-])c1ccc2scc3c4ccccc4nc-3c2c1 | 1.24% (active) |
| C[C@@H]1C/C=C\C(=O)O[C@H](/C=C/C#C/C=C/C(C)(C)[C@@H](O)c2cccc(O)c2Br)[C@@H](C)/C=C/[C@H](C)C[C@H](OC(N)=O)C1 | 3.08% (active) |
| O=C1c2ccccc2C(=O)N1N1CC1c1ccccc1 (stereo not given) | 102% (inactive) |
| O=C1NC(=O)C(=C/C=C/c2ccccc2)C(=O)N1 | -5.93% (active) |
| COc1ccc(CN)cc1OC | 98% (inactive) |
| CCC1(CCSC#N)C(=O)NC(=O)NC1=O | 98.3% (inactive) |
| O=C(O)CNCP(=O)(O)O | 95.8% (inactive) |
| O=C1C(=C(O)c2ccccc2)C(=O)c2ccccc21 | 97.6% (inactive) |
| O=C(Cc1ccccc1)c1ccccc1 | 103% (inactive) |
